Compounds without any hit were thinned out: in the full panel of roughly 83,000, 20% have a hit.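 The test compound was applied at a single concentration to cells in 96-well plates for 48 hours, and percent growth was recorded.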 Calls of active or inactive are those of the source. Rule for the calls: active = growth percent below 10; inactive = the rest.
Tests used:
Test in all cases: NCI-60 one-dose screen, 48 h (100 = growth as untreated, 0 = no growth, -100 = all killed)
[1] = tested on: NCI-H23 lung; conditions: 10 µM unless noted
[2] = tested on: NCI-H226 lung; conditions: 10 µM unless noted
[3] = tested on: NCI-H322M lung; conditions: 10 µM unless noted
[4] = tested on: HOP-62 NSCLC; conditions: 10 µM unless noted
[5] = tested on: NCI-H460 lung; conditions: 10 µM unless noted
[6] = tested on: HOP-92 NSCLC; conditions: 10 µM unless noted
[7] = tested on: NCI-H522 lung; conditions: 10 µM unless noted
[8] = tested on: A549/ATCC NSCLC; conditions: 10 µM unless noted
[9] = tested on: 786-0 renal; conditions: 10 µM unless noted
[10] = tested on: COLO 205 colon; conditions: 10 µM unless noted
[11] = tested on: DU-145 prostate; conditions: 10 µM unless noted
[12] = tested on: K-562 leukemia; conditions: 10 µM unless noted
[13] = tested on: MALME-3M melanoma; conditions: 10 µM unless noted
[14] = tested on: MDA-MB-231 breast; conditions: 10 µM unless noted
[15] = tested on: RXF 393 renal; conditions: 10 µM unless noted
[16] = tested on: SF-268 CNS; conditions: 10 µM unless noted
[17] = tested on: SF-295 CNS; conditions: 10 µM unless noted
[18] = tested on: SF-539 CNS; conditions: 10 µM unless noted
[19] = tested on: UACC-257 melanoma; conditions: 10 µM
[20] = tested on: M14 melanoma; conditions: 10 µM unless noted

Measured: growth

N/C(=N\OC(=O)CSc1nc2ccccc2s1)c1ccc(Cl)cc1
inactive: [1] 97.7% | [2] 98% | [3] 101% | [4] 88.2% | [5] 108% | [6] 98% | [7] 95% | [8] 103% | [9] 102% | [10] 106% | [11] 105% | [12] 99.1% | [13] 105% | [14] 92% | [15] 122% | [16] 96.2% | [17] 104% | [18] 95.5% | [19] 104% | [20] 100%

Cc1cn(-c2cc(NC(=O)c3cncc(C#Cc4cnc5ccc(O[C@H]6CCOC6)nn45)c3)cc(C(F)(F)F)c2)cn1
active: [6] -9.26%
inactive: [1] 53.7% | [2] 44.9% | [3] 105% | [4] 87.9% | [5] 99.9% | [7] 93.2% | [8] 91.7% | [9] 105% | [10] 69.1% | [11] 91.8% | [12] 12.9% | [13] 52.7% | [14] 47.7% | [15] 60.4% | [16] 94.7% | [17] 96.8% | [18] 59.3% | [19] 97.1% | [20] 57.7%

O=S(=O)(Nc1ccc(-c2nc(-c3cccc(O)c3)c(-c3ccnc(Br)c3)[nH]2)cc1)c1ccccc1
inactive: [1] 16.2% | [2] 40.1% | [3] 41.7% | [4] 33.1% | [5] 19.7% | [6] 13.7% | [7] 25.5% | [8] 51.5% | [9] 17.7% | [10] 43.3% | [11] 54.6% | [13] 39.8% | [14] 23% | [16] 37.1% | [17] 10.4% | [18] 44.4% | [19] 44.5% | [20] 26.1%
active: [12] 2.08% | [15] -16.3%

CCCC(=O)NC(c1cccnc1)c1cc(Cl)c2cccnc2c1O (stereo not given)
inactive: [1] 44.7% | [2] 48.9% | [3] 47.1% | [4] 32.2% | [5] 25.3% | [7] 16.8% | [8] 39.7% | [9] 50.9% | [10] 30.8% | [11] 62.9% | [12] 19.7% | [13] 79.6% | [14] 45.1% | [15] 80.5% | [16] 42.7% | [17] 10.8% | [18] 38% | [19] 34.9% | [20] 44%
active: [6] -5.51%

C#C[C@]1(O)CC[C@H]2[C@@H]3CC=C4c5sc(Nc6cc(OC)ccc6OC)nc5CC[C@]4(C)[C@H]3CC[C@@]21C
active: [9] -2.79% | [12] 6.54% | [15] -57.4% | [17] -67% | [18] -19.4% | [19] 0.933% | [20] -1.11%
inactive: [1] 33.9% | [2] 60.4% | [3] 62.2% | [4] 41.2% | [5] 26.6% | [6] 51.4% | [7] 63.8% | [8] 38% | [10] 18.5% | [11] 43.8% | [13] 14.4% | [14] 35.9% | [16] 30.8%

O=C1[C@H]2Cc3c([nH]c4ccccc34)[C@@H](c3ccc(Cl)cc3)N2C(=O)CN1C1CCN(Cc2c(Cl)cccc2Cl)CC1
active: [9] -64%
inactive: [1] 27.7% | [2] 81.6% | [3] 103% | [4] 84.9% | [5] 86% | [6] 21.5% | [7] 74.6% | [8] 87.6% | [10] 103% | [11] 90.4% | [12] 81.6% | [13] 65.8% | [14] 53% | [15] 109% | [16] 85.6% | [17] 73% | [18] 77.7% | [19] 102% | [20] 84.5%

COc1ccc(-c2ccc3c4c(cccc24)C(=O)N(N2C(=O)c4cccc5cccc(c45)C2=O)C3=O)cc1
inactive: [1] 96.1% | [2] 101% | [3] 102% | [4] 92.7% | [5] 102% | [6] 75.6% | [7] 97.1% | [8] 107% | [9] 99.2% | [10] 103% | [11] 112% | [12] 86.4% | [13] 93.1% | [14] 83.7% | [15] 108% | [16] 97.8% | [17] 105% | [18] 95.7% | [19] 105% | [20] 94.1%

O=C(NNc1nc2cc(F)c(F)cc2n2cccc12)c1ncccn1
inactive: [1] 20.3% | [2] 14% | [3] 28.7% | [4] 19.9% | [5] 10.6% | [6] 68.1% | [7] 13.7% | [8] 21.1% | [10] 20.5% | [11] 26.8% | [12] 20.8% | [13] 32.7% | [14] 42.1% | [15] 48.8% | [16] 17.3% | [17] 14.7% | [18] 10.9% | [19] 14.5%
active: [9] 8.17% | [20] 1.46%

CCn1c2ccc(/C=N/OCCCN(C)C)cc2c2cc(/C=N/OCCCN(C)C)ccc21
inactive: [2] 79.7% | [4] 62.5% | [6] 30.6% | [11] 17.1% | [16] 79.1%
active: [1] -5.99% | [3] -11.6% | [5] -3.59% | [7] -60.5% | [8] -67.8% | [9] -42.5% | [10] -55.6% | [12] -17.5% | [13] -88.3% | [14] -9.87% | [15] -73.3% | [17] -66.5% | [18] -80.4% | [19] -67.1% | [20] -84.4%

COc1cc(/C=N/Nc2ccnc3cc(Cl)ccc23)cc(OC)c1O
inactive: [2] 96.2% | [10] 72% | [19] 112%
active: [1] -42% | [3] -45.1% | [4] -78% | [5] -63.9% | [6] -74% | [7] -73.8% | [8] -82.2% | [9] -87.5% | [11] -24.6% | [12] -54.8% | [13] -88.3% | [14] -74.6% | [15] -86.8% | [16] -37.3% | [17] -80.3% | [18] -85% | [20] -90.1%

CCOC(=O)c1nn(-c2ccccc2)c(=O)c2c(N)c(C#N)c(-c3cccs3)cc12
inactive: [1] 69.4% | [2] 60% | [3] 91.4% | [4] 80.4% | [5] 92.9% | [6] 61.3% | [7] 83.8% | [8] 87.2% | [9] 41.4% | [10] 102% | [11] 88.3% | [12] 87.5% | [13] 88.4% | [14] 76.5% | [15] 59.9% | [16] 85.5% | [17] 64.4% | [18] 57.2% | [19] 93.5% | [20] 94.4%

CN1CCN(c2ccc(C(=O)Nc3cccc(-c4cn(-c5ccc(S(N)(=O)=O)cc5)nn4)c3)cc2C(F)(F)F)CC1
active: [12] 9.33% | [15] 6.63%
inactive: [1] 82.2% | [2] 96.8% | [3] 72% | [4] 85.7% | [5] 78.8% | [6] 56.4% | [7] 90.2% | [8] 91.5% | [9] 52.5% | [10] 85.3% | [11] 92.5% | [13] 71.4% | [14] 63.6% | [16] 82.9% | [17] 90.4% | [18] 46.2% | [19] 95.8% | [20] 82.2%

Nc1ccc(-c2nnc(SCc3ccc(O)c4ncccc34)o2)cc1
inactive: [14] 33.8%
active: [1] 3.69% | [2] -12.5% | [3] -0.446% | [4] -5.24% | [5] -46.8% | [6] -36.8% | [7] -2.05% | [8] -1.54% | [9] 7.93% | [10] 1.77% | [11] 9.69% | [12] 3.52% | [13] -2.77% | [15] -14.8% | [16] 1.12% | [17] -21.6% | [18] -14.1% | [19] -20.4% | [20] -38.8%

O=C(CSc1nnc(-c2cccs2)n1-c1ccccc1)Nc1ccc(F)cc1
inactive: [1] 102% | [2] 98.3% | [3] 97% | [4] 109% | [5] 103% | [6] 89.6% | [7] 82.4% | [8] 99.3% | [9] 103% | [10] 105% | [11] 107% | [12] 65.4% | [13] 97.4% | [14] 83.1% | [15] 97.9% | [16] 101% | [17] 91% | [18] 89.9% | [19] 103% | [20] 99.2%

C#C[C@]1(O)CC[C@H]2[C@@H]3CC=C4c5sc(Nc6ccc(OC)nc6)nc5CC[C@]4(C)[C@H]3CC[C@@]21C
active: [9] -27.6% | [12] 6.1% | [15] -15.7% | [17] -29.7%
inactive: [1] 63.1% | [2] 47.4% | [3] 85% | [4] 51.7% | [5] 41.5% | [6] 60% | [7] 36% | [8] 55.2% | [10] 49.3% | [11] 24.8% | [13] 55.2% | [14] 64.8% | [16] 45.9% | [18] 13.9% | [19] 89% | [20] 59%

— PubChem BioAssay (NCI)
